Source: PubChem
Most compounds without a hit are left out; they make up all but 4.3% or so of the library.
NALP1 inh: NALP1 inhibition; S. cerevisiae NALP1/ASC/caspase-1 growth, X-gal OD620, 72 h; inhibition, % at 10 µM; 0.61% of 280,000 active; AID 2071; in the data active = inhibition mostly above about 24%, no sharp cut-off; inactive = mostly below about 32%
GRIN3A LBD mod: modulators (binders) of human NR3A ligand-binding domain. Tm shift relative to glycine control, % at 25 µM. NR3A LBD differential scanning fluorimetry, Tm shift; 0% = protein alone, 100% = glycine-bound protein. AID 1259313. 2.5% of 340,000 active;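 active = melting temperature shift of at least 10% of the positive control shift, at one fixed dose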
Yeast superoxide: yeast age-related superoxide inhibition as caloric restriction mimetic | S. cerevisiae aged cells, superoxide DHE fluorescence; hits give low values | superoxide response (% of plate mean), % at 10 µM | 0.18% of 330,000 active | AID 2690;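 active = superoxide response under a set limit, about three screen SD below normal, cut at about 65% in these data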;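 also: yeast aged for seven days with compound at 30 °C before DHE staining; 100% = average MFI of all compound-treated wells on the plate with controls excluded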
UBC13 inh: human UBC13 polyubiquitination inhibition; UBC13 polyubiquitin chain formation, TR-FRET; inhibition, % at 20 µM; P61088; 0.47% of 330,000 active; in the data active = inhibition above about 45%, passing the limit was not always enough
Target sequence (P61088 whole entry, looked up): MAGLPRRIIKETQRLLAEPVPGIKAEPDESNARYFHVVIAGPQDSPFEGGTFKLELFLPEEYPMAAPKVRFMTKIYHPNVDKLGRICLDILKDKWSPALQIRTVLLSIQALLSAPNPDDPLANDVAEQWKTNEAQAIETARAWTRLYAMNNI
dFosB act: enhances mouse delta FosB homodimer DNA binding; P13346; purified delta FosB, TAMRA-CDK5 oligo fluorescence polarization; percent of positive-control signal above neutral wells; activation, % at 25 µM; 0.99% of 340,000 active; AID 493131;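 active = mean activation above about 17%, with every replicate also reaching it, limit read from the data, passing the limit was not always enough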
Target sequence (P13346 whole entry, looked up): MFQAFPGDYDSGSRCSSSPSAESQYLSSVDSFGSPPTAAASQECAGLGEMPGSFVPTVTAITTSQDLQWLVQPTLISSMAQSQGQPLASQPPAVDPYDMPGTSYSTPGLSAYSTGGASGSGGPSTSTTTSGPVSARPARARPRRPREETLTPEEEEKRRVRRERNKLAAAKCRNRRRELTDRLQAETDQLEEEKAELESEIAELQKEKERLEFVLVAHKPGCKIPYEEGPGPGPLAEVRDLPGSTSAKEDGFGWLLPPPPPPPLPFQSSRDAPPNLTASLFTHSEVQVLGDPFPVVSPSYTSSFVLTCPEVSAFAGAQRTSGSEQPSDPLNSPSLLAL
* hit, by the source's call; ? = inconclusive; . = no result given.

SMILES | NALP1 inh | GRIN3A LBD mod | Yeast superoxide | UBC13 inh | dFosB act
O=C(O)c1cc(NN=Nc2cccc(S(=O)(=O)O)c2)cc([N+](=O)[O-])c1 | 2 | 10* | 101 | -3 | 8
CCCCNS(=O)(=O)c1ccc(NC(=O)C2CCCO2)cc1 (stereo not given) | 25 | 12* | 99 | 6 | 0
O=C(/C=C/NNC(=O)c1ccccc1)c1ccc([N+](=O)[O-])cc1 | -8 | -8 | 105 | -62 | -8
CC(C)S(=O)(=O)c1csc(NC(=O)Nc2cccc([N+](=O)[O-])c2)c1Cl | 10 | 29* | 102 | 11 | 2
Cc1ccc2[nH]c(CN3CCC(CO)(CC4CCCCO4)CC3)c(C)c2c1 (stereo not given) | 10 | -2 | 91 | 18 | -3
Cc1cc(C)cc(NC(=O)Cn2nnc(C(=O)NCCc3ccccc3)c2N)c1 | 5 | 7 | 88 | -2 | 83*
CC(C)(C)NC(=S)N/N=C/c1cc(Br)c(O)c(Br)c1 | 14 | -3 | 97 | -19 | -4
CC(=O)Nc1cc2c(cc1NC(=O)Cn1nc(-c3ccc4c(c3)OCCO4)ccc1=O)OCCO2 | 11 | -13 | 101 | -19 | -4
CCOc1cccc(C(=O)Nc2ccc3[nH]ncc3c2)c1 | 26 | 15* | 112 | 0 | 0
O=C1c2ccccc2[C@@H]2C[C@H]3O[C@H]3CCN12 | . | -2 | 100 | . | -3
Cc1onc(-c2ccccc2)c1NC(=O)N(CCC#N)Cc1ccccc1 | 5 | 1 | 107 | -13 | -6
OC(CNc1ccnc2cc(Cl)ccc12)CNC1CCCCC1 (stereo not given) | . | -3 | . | . | 26*
CC(=NO)C1CCC2C3CCC4=CC(=NO)CCC4(C)C3C(=O)CC12C (stereo not given) | . | 18* | . | . | -18
C=CCC(CC(O)COCCC)C(=O)NNC(=S)Nc1ccccc1 (stereo not given) | -5 | 10* | 104 | -6 | -4
C/C(=N\Nc1ccc([N+](=O)[O-])cc1)c1ccc2c(c1)OCO2 | 11 | 23* | 88 | -54 | 1
O=C(Cn1ccccc1=O)NCc1ccc(F)cc1 | 22 | 1 | 93 | -2 | -5
C#CCOCCOCCOCCNc1nc(N2CCN(C(=O)CCCCCCCCCCNC(=O)Cn3cc(C[C@@H](C)O)nn3)CC2)nc(N2CCN(C(=O)CCCCCCCCCCNC(=O)[C@@H](CCSC)n3cc(CCO)nn3)CC2)n1 | . | -368 | 98 | 26 | -10
Cc1noc(C)c1COc1ccc(C(=O)N2CCN(S(=O)(=O)c3ccc(F)cc3)CC2)cc1 | . | 2 | . | . | -6
c1ccc(-c2cc3ccccc3[nH]2)cc1 | 34 | 1 | 89 | -2 | -9
Cc1cc(C)cc(NC(=O)CSc2ccc(-c3ccccn3)nn2)c1 | -1 | 2 | 109 | -14 | -15
COc1ccc(N2CC(C(=O)N3CCC(c4nc5ccccc5[nH]4)CC3)CC2=O)cc1 (stereo not given) | . | 0 | 102 | -2 | 2
O=C(Nc1ccc(Nc2ccccc2)cc1)c1ccc(Br)o1 | -1 | 21* | 116 | -16 | 0
O=C(/C=C/c1ccco1)NCC1COc2ccccc2O1 (stereo not given) | -6 | 0 | 107 | -1 | -21
O=c1c2[nH]c3ccc(Br)cc3c2ncn1CCCn1ccnc1 | -3 | 16* | 105 | 21 | -4
O=C(Nc1cccc(Cl)c1)OCCOc1ccccc1 | 7 | 15* | 98 | . | 1
SMILES | NALP1 inh | GRIN3A LBD mod | Yeast superoxide | UBC13 inh | dFosB act
CC1C(=O)C(C)C(c2cc(Br)ccc2O)NC1c1cc(Br)ccc1O (stereo not given) | . | 32* | . | . | ?
c1nc(NCc2ccc3c(c2)OCO3)c2cc(-c3ccoc3)ccc2n1 | . | -28 | 95 | 12 | -7
COc1ccc(N2C(=O)C3CCCCC3C2=O)cc1NC(=O)c1ccccc1 (stereo not given) | -8 | 39* | 104 | 5 | -1
Nc1ccc(C(=O)c2cccs2)cc1 | 48* | 2 | 96 | -9 | 0
O=C(CN1CCN(C/C=C/c2ccccc2)CC1)Nc1cc([N+](=O)[O-])ccc1Cl | 14 | 0 | 94 | 7 | 1
Cc1nn(C(C)(C)C)c(C)c1/C=N/OC(=O)Nc1ccc(Cl)cc1 | . | 11* | 102 | 9 | -5
COc1cc(NC(=O)c2cccc([N+](=O)[O-])c2)ccc1NC(=O)c1ccco1 | 12 | 27* | 93 | 6 | -3
CCn1c2ccccc2c2cc(/C=N/O)ccc21 | 13 | 3 | 83 | -3 | 2
C/C(=N\Nc1cccc([N+](=O)[O-])c1)c1cc(F)ccc1O | 18 | 10* | 97 | -10 | 9
COc1cc2c(cc1OC)CN(C(=O)CN1CCN(S(=O)(=O)c3ccccc3)CC1)CC2 | -13 | -2 | 96 | 1 | -5
CC(=O)NNc1nc(-c2ccc(NC(C)=O)cc2)cs1 | 20 | 0 | 104 | -1 | -5
O=C(NC(=S)Nc1cccnc1)c1cccc(Br)c1 | -30 | 0 | 100 | 2 | -11
Cc1cccc(C2=NN(c3ccc(Br)cc3)[C@@H](C(=O)N3CCOC3=O)[C@@H]2C)c1 | . | 12* | 89 | . | 0
O=C(COc1cccc([N+](=O)[O-])c1)NN1C(=O)c2ccccc2C1=O | -30 | 546* | 109 | 0 | 1
COC(=O)C1=C(C)N(CC2CC2)C(=NCc2cc(OC)c(OC)c(OC)c2)N[C@H]1c1ccccc1 | -18 | -2 | 102 | 4 | -10
